This is one part of the list. The hit rate among all sequences tested is not known here.
B1: HC1177 (peptide)
chain: CAAEITGHVKAGNASASA
B2: FS-1763 (peptide)
chain: CARPRRRYYPAGNASASA
B3: FS-1764 (peptide)
chain: CARPRRSPAQAGNASASA
B4: HC643 (peptide)
chain: CARDLAVAVEAGNASASA
B5: FS-2627 (peptide)
chain: CADARRSPDQAGNASASA
B6: FS-2581 (peptide)
chain: CARPRRPASPAGNASASA
B7: FS-2743 (peptide)
chain: CARPRRGSTAAGNASASA
B8: FS-1692 (peptide)
chain: CARDRRQATEAGNASASA
B9: FS-3026 (peptide)
chain: CARPRRSTSPAGNASASA
B10: FS-3025 (peptide)
chain: CARPRRSSTQAGNASASA
B11: HC2415 (peptide)
chain: CAEVPCHRPHAGNASASA
B12: HC269 (peptide)
chain: CAADAILHTPAGNASASA
B13: TR3 (peptide)
chain: CAIEPRSFSQAGNASASA
B14: HC51 (peptide)
chain: CATTPKSGSWAGNASASA
B15: FS-3229 (peptide)
chain: CARPRRSIVFAGNASASA
B16: HC1448 (peptide)
chain: CAKPARLIVFAGNASASA
B17: FS-2285 (peptide)
chain: CARPRRYLYQAGNASASA
B18: HC2493 (peptide)
chain: CASRPCSAHLAGNASASA
B19: FS-3203 (peptide)
chain: CARRDRSTSIAGNASASA
B20: FS-3179 (peptide)
chain: CALRKRSSSTAGNASASA
B21: FS-1839 (peptide)
chain: CARRSRAASVAGNASASA
B22: FS-2072 (peptide)
chain: CARRNRSTSTAGNASASA
B23: FS-3078 (peptide)
chain: CARSFRTASVAGNASASA
B24: FS-3068 (peptide)
chain: CARRRRSSSTAGNASASA
B25: FS-2299 (peptide)
chain: CARRRRSSSVAGNASASA
B26: HC2291 (peptide)
chain: CADDEVVTSTAGNASASA
B27: HC32 (peptide)
chain: CAMEECDQHLAGNASASA
B28: HC849 (peptide)
chain: CAGKAIPLEVAGNASASA
B29: HC122 (peptide)
chain: CAEVVGSTWVAGNASASA
B30: HC2511 (peptide)
chain: CASTDCSAHLAGNASASA
B31: FS-1095 (peptide)
chain: CATPPRERRGAGNASASA
B32: FS-6 (peptide)
chain: CAAPARERRGAGNASASA
B33: HC730 (peptide)
chain: CAVIPVRRRGAGNASASA
B34: FS-323 (peptide)
chain: CAAPKRRRRGAGNASASA
B35: FS-606 (peptide)
chain: CALFRRRRRGAGNASASA
B36: FS-1046 (peptide)
chain: CAPGHLRRRGAGNASASA
B37: FS-555 (peptide)
chain: CAPHRRRRRGAGNASASA
B38: HC542 (peptide)
chain: CAHGLVSFLVAGNASASA
B39: HC465 (peptide)
chain: CAVDYPYRLWAGNASASA
B40: HC1856 (peptide)
chain: CATGPCSGSWAGNASASA
B41: FS-2987 (peptide)
chain: CARLKKFQEAAGNASASA
B42: TV1 (peptide)
chain: CAGENLYFQSAGNASASA
B43: HC1191 (peptide)
chain: CAPINAYTTGAGNASASA

Molecular target: furin, P09958
Test: furin cleavage Z-score vs untreated control; higher = more cleavage, active = 3.5 or more, inactive = 1 or less, 8 variable residues between constant flanks
Summary of the method: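 To give the cleavage Z-score, log read counts were set against furin-free reactions, lowess-adjusted and scaled by median absolute deviation. These counts came from PCR adapter-tagged, sequenced DNA released when purified furin cut 8-mer peptides fused to a cDNA oligonucleotide and held on magnetic beads by their N-terminus. Digests were 0.01 ml, 1:10 enzyme:substrate, in 50 mM HEPES pH 7.5 with CaCl2 and NaCl, for 7.5, 15 or 30 min.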

Chain of furin, P09958 (P09958 whole entry): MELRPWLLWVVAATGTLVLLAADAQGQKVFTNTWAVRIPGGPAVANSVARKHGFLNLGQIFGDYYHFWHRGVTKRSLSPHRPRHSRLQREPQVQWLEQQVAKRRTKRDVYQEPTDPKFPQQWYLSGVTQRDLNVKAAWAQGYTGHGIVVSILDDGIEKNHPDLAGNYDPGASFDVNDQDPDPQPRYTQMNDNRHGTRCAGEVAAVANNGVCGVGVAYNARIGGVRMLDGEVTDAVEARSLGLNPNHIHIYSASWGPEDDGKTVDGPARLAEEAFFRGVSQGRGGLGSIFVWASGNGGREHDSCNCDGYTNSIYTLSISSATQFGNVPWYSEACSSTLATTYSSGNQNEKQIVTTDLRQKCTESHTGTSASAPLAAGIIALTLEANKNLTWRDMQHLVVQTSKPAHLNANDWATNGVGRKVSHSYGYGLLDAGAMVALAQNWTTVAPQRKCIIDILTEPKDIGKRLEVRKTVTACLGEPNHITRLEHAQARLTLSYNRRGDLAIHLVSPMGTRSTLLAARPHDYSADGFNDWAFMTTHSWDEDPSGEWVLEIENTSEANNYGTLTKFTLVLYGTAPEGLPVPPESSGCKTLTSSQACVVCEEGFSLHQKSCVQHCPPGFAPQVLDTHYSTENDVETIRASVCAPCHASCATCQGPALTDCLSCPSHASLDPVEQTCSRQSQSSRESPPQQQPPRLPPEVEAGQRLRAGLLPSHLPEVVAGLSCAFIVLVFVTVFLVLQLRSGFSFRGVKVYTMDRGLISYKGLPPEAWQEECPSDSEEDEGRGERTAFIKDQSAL

Sequence | furin cleavage Z-score (7.5 min) | furin cleavage Z-score (15 min) | furin cleavage Z-score (30 min)
B1 | 0.655 (inactive) | 2.37 | 0.185 (inactive)
B2 | 0.0891 (inactive) | 0.798 (inactive) | -1.17 (inactive)
B3 | 9.55 (active) | 11 (active) | 8.87 (active)
B4 | 1.07 | -0.796 (inactive) | 1.14
B5 | -0.496 (inactive) | -1.36 (inactive) | -0.54 (inactive)
B6 | 0.54 (inactive) | -0.0908 (inactive) | -2 (inactive)
B7 | 0.592 (inactive) | 0.93 (inactive) | 0.391 (inactive)
B8 | 3.4 | 4.98 (active) | 3.64 (active)
B9 | 10.5 (active) | 9.5 (active) | 8.81 (active)
B10 | 6.4 (active) | 8.65 (active) | 6.89 (active)
B11 | 0.403 (inactive) | -0.336 (inactive) | 0.894 (inactive)
B12 | 0.255 (inactive) | -1.84 (inactive) | -0.719 (inactive)
B13 | -0.606 (inactive) | -1.14 (inactive) | -0.409 (inactive)
B14 | -0.56 (inactive) | -0.574 (inactive) | -0.879 (inactive)
B15 | 4.51 (active) | 5.67 (active) | 7.41 (active)
B16 | 0.00411 (inactive) | -1.12 (inactive) | -1.48 (inactive)
B17 | 3.25 | 3.5 | 5.12 (active)
B18 | 0.596 (inactive) | 1.57 | 0.79 (inactive)
B19 | -0.171 (inactive) | 0.756 (inactive) | 1.79
B20 | 0.00727 (inactive) | 0.0326 (inactive) | -0.921 (inactive)
B21 | 1.46 | 1.72 | 3.72 (active)
B22 | 4.22 (active) | 6.96 (active) | 4.29 (active)

Sequence | furin cleavage Z-score (7.5 min) | furin cleavage Z-score (15 min) | furin cleavage Z-score (30 min)
B23 | 0.727 (inactive) | 0.141 (inactive) | 1.09
B24 | 8.2 (active) | 7.85 (active) | 5.87 (active)
B25 | 3.15 | 3.17 | 3.52 (active)
B26 | 0.608 (inactive) | 0.354 (inactive) | -0.134 (inactive)
B27 | -1.25 (inactive) | -0.295 (inactive) | 0.17 (inactive)
B28 | -0.874 (inactive) | -0.849 (inactive) | -0.983 (inactive)
B29 | -0.227 (inactive) | 0.0769 (inactive) | 0.871 (inactive)
B30 | -0.745 (inactive) | -1.14 (inactive) | 1.19
B31 | -0.768 (inactive) | -0.415 (inactive) | -0.163 (inactive)
B32 | 7.34 (active) | 8.29 (active) | 7.48 (active)
B33 | -0.464 (inactive) | 0.132 (inactive) | -0.326 (inactive)
B34 | 4.98 (active) | 4.92 (active) | 3.74 (active)
B35 | 5.12 (active) | 5.02 (active) | 5.06 (active)
B36 | -0.0765 (inactive) | 0.0326 (inactive) | 0.261 (inactive)
B37 | 5.9 (active) | 4.87 (active) | 5.4 (active)
B38 | 0.693 (inactive) | -0.401 (inactive) | 0.576 (inactive)
B39 | 0.139 (inactive) | 0.651 (inactive) | 1.32
B40 | -0.371 (inactive) | -0.739 (inactive) | -1.48 (inactive)
B41 | -0.948 (inactive) | -1.1 (inactive) | -1.63 (inactive)
B42 | -1.03 (inactive) | -1.63 (inactive) | -0.511 (inactive)
B43 | 0.157 (inactive) | 0.17 (inactive) | 0.965 (inactive)
